Data published in PubChem BioAssay AID1851 (National Center for Advancing Translational Sciences (NCATS), 2009).
Screen size: about 16,000 compounds; about 5,100 (32%) were called active. Not shown: some 25% with an inconclusive outcome. The list shows a part of the results. A number with no mark means an inactive call. Calls follow the shape of the dose curve; as a rule, active = well fitted curve in the direction sought with a large enough effect; inconclusive = small, poorly fitted or top-dose-only effect, or effect the other way; inactive = no such curve, though single readings can be large or run the other way.

target: Cytochrome P450 3A4 (Homo sapiens) (UniProt P08684); test: Cytochrome panel assay with activity outcomes; conditions: recombinant CYP, pro-luciferin dealkylation, luminescence, p450-cyp3a4; series mostly up to 57.1 µM; activity, negative = inhibition: at the top concentration
% is scaled to controls: 0 for no effect and ±100 for the full control effect.

Sequence of Cytochrome P450 3A4 (Homo sapiens) (P08684 whole entry, looked up): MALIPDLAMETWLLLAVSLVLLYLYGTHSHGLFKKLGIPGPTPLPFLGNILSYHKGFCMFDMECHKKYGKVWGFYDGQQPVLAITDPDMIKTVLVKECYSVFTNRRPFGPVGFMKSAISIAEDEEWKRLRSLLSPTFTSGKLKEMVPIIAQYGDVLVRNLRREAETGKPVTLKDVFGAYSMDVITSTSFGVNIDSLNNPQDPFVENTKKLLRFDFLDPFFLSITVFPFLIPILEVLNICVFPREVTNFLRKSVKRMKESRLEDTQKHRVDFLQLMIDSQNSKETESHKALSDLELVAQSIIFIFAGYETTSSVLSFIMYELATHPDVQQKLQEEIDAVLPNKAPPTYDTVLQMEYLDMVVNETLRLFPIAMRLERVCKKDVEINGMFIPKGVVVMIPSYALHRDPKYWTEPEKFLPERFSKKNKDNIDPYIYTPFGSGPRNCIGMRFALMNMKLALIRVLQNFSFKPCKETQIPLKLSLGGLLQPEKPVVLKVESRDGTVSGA

Structure (SMILES)	activity, negative = inhibition	AC50
c1ccc(SCCc2ccncc2)cc1		2.51 µM (active)
Cc1ccc(Sc2nc(-c3ccccc3)ccc2C#N)cc1		20 µM (active)
Cc1nnsc1SCC(=O)O	-4.96%	
CCCn1nc2cc(C(=O)NCc3ccc(C)cc3)ccc2c1OC		14.1 µM (active)
CN(C)CCCN1c2ccc(O)cc2Sc2ccc(Cl)cc21	-18.1% [at 11.4 µM]	
CC(=O)Nc1c(I)c(C(=O)N[C@H]2[C@@H](O)[C@H](O)[C@H](CO)O[C@@H]2O)c(I)c(N(C)C(C)=O)c1I	-2.58% [at 25.6 µM]	
CCC(=O)Nc1cc(-c2nn(C)c(=O)c3ccccc23)ccc1N1CCCCC1	-26.6%	
c1ccc2c(c1)c1ccccc1n2Cn1c2ccccc2c2ccccc21	-21.4% [at 11.4 µM]	
NC(N)=[N+]1CCc2ccccc2C1	-1.96%	
CCCCC1CC(/C(C)=N/NC(N)=O)OC1=O (configuration not stated)	8.73%	
Cc1nn2c([nH]c(=O)c3ccccc32)c1C=O	3.01%	
O=C(O)[C@@H]1CCCN1	-4.77% [at 11.4 µM]	
NC(=O)N[C@H]1NC(=O)NC1=O	-8.61% [at 25.6 µM]	
CNc1nc(Cl)nc(NC(C)(C)C)n1	-12%	
Cc1ccccc1S(=O)(=O)Oc1ccccc1C(=O)Oc1ccccc1	-12.1% [at 2.29 µM]	
CCCOc1ccc(OCCNC2CCCC2)cc1	10% [at 2.29 µM]	
Cc1ccc(S(=O)(=O)N(C)c2cc(S(=O)(=O)N3CCC(C)CC3)c(C)cc2C)cc1		2.51 µM (active)
O=C1NC(=O)C(c2ccccc2)(c2ccccc2)N1	-9.15%	
C[C@@H](C(=O)Nc1ccc2ccccc2c1)[C@@H]1C[C@@]1(C)[C@@H](NC(=O)c1cnccn1)c1ccccc1		1 µM (active)
C/C(=N\NC(N)=O)c1ccc(Cl)cc1	-0.483% [at 11.4 µM]	
CO[C@H]1COC(=O)[C@@H](Cc2ccccc2)NC(=O)[C@@H](C)COC(=O)CCC[C@@H]1C		3.16 µM (active)

Structure (SMILES)	activity, negative = inhibition	AC50
Cc1cccc(OCCn2c(-c3ccco3)nc3ccccc32)c1		10 µM (active)
COC(=O)[C@H]1C[C@@H]1[C@H](NC(=O)Oc1ccc(F)cc1)c1ccccc1		15.8 µM (active)
O=c1c2ccccc2ncn1CCCSc1ccccc1	-8.34%	
COC(=O)c1c(C)oc2ccc(N(C(=O)c3ccncc3)S(=O)(=O)c3ccccc3)cc12		7.08 µM (active)
COc1ccc(NC(=S)Nc2ccccc2)cc1	-19.5% [at 11.4 µM]	
COCc1nnc(NC(=O)CCN2C(=O)c3ccccc3C2=O)s1	-15.1%	
CC(C)NC(=O)N1CCC2(CC1)CCN(S(C)(=O)=O)CC2	-7.29%	
COc1cccc([C@@H]2Oc3ccc(OC)cc3/C(=N/O[C@@H](C)c3cc(-c4c(C)cc(C)cc4C)no3)[C@@H]2O)c1		1.58 µM (active)
O=C(Cc1ccccc1I)Nc1ccccc1	-28.6%	
Cc1ccc(NC(=O)/C(=C\c2ccc([N+](=O)[O-])cc2)NC(=O)c2ccccc2)cc1		1.12 µM (active)
COc1ccc(N(CC(=O)Nc2cccc(C)c2)S(=O)(=O)c2c(C)n[nH]c2C)cc1		3.16 µM (active)
C=CCSc1nnc(NC(=O)COc2ccc3ccccc3c2)s1	-10.4%	
Cc1nc2cnc(N3CCNCC3)nc2n(Cc2ccc(F)cc2)c1=O		15.8 µM (active)
CCc1ccc(CSc2nccn2-c2ccccc2)cc1		14.1 µM (active)
O=C(Nc1ccc(N2CCCCC2)cc1)c1cncc(Br)c1		1.41 µM (active)
CN(C)C(=O)CCc1nc(-c2ccc(C(C)(C)C)cc2)no1	-18.2%	
O=C(O)c1ccccc1C(=O)NNc1ccc(Cl)cc1		7.94 µM (active)
Nc1nc(Br)c2c(F)cccc2c1-c1ccc(Cl)cc1		20 µM (active)
COc1ccc(C(=O)N2CCC[C@@]3(CCN(CC(C)C)C3)C2)cc1		7.94 µM (active)
CCCCC#Cc1nc(NC)c2ncn([C@@H]3O[C@@H](CO)[C@H](O)[C@H]3O)c2n1	-29%	
CCOc1ccccc1NC(=O)C1=C(C)NC(=O)NC1c1cccc(OC)c1OC (configuration not stated)		3.98 µM (active)

Structure (SMILES)	activity, negative = inhibition	AC50
Cn1c(C(=O)N2COCC2(C)C)cc2c(=O)n3ccccc3nc21	-15.4%	
COC(=O)c1[nH]c2ccc(Br)cc2c1NC(=O)Oc1ccccc1	10.3% [at 2.29 µM]	
Cn1cccc1C(=O)N1CCC[C@@]2(CCN(c3ccncc3)C2)C1		1 µM (active)
CCCCSc1nnc(-c2cc3c(C(F)(F)F)nn(C)c3s2)n1C	-20.2%	
N[C@@H](CSC(=O)c1ccccc1)C(=O)O	-4.21% [at 11.4 µM]	
CSc1nc(-c2ccccc2)nn1C(=O)c1ccccc1	-8.43%	
CCn1c(SCC(=O)NC2CCCc3ccccc32)nnc1-c1cccs1 (configuration not stated)		2.82 µM (active)
O=C(OCn1ncc(Cl)c(Cl)c1=O)c1cccc(C(F)(F)F)c1	29.2%	
Cc1cc(C)c(S(C)(=O)=O)c(Oc2ccc(F)cc2)n1	26.1% [at 2.29 µM]	
COc1ccc(C(C(=O)NC2CCCC2)N(Cc2ccc(F)cc2)C(=O)c2ccn[nH]2)cc1OC (configuration not stated)		3.98 µM (active)
Cc1nc(N/N=C/c2ccccc2)nc(N(C)c2ccccc2)c1[N+](=O)[O-]		7.08 µM (active)
CSc1ccc(NC(=O)NCCN2CCc3ccccc3C2)cc1	-27.6%	
CC(C)Oc1ccc(N2CC(C(=O)OCC(=O)NCc3ccccc3)CC2=O)cc1 (configuration not stated)	1.29% [at 2.29 µM]	
CC(C)C(=O)NCCc1nc2ccccc2n1CCCOc1ccc(Cl)cc1		11.2 µM (active)
CSc1ccccc1NC(=O)CSCc1ccc(C)cc1	-20% [at 11.4 µM]	
O=C(O)[C@@H]1[C@@H](C(=O)NCc2ccccn2)[C@@H]2C=C[C@@H]1O2	-5.18% [at 11.4 µM]	
CCCOc1ccc(C(=O)NNC(=S)NC(=O)CC)cc1	-8.65% [at 2.29 µM]	
Cc1cccc(NC(=S)N2CCC(N(C)CC3CCCO3)CC2)c1C (configuration not stated)	-16.8%	
COc1cccc(Cn2c(=O)c(CCc3ccccc3)nc3cnc(N4CCN(C)CC4)nc32)c1		15.8 µM (active)
COC(=O)Nc1nc2ccc(C(=O)c3cccs3)cc2[nH]1	-18%	
